In PubChem BioAssay (Tox21):
A number with no mark means an inactive call. Active and inactive are the calls of the source. Calls come from the whole dose curve.

molecular target: Muscarinic acetylcholine receptor M1 (Homo sapiens) (UniProt P11229); assay: Cholinergic receptor muscarinic 1 (CHRM1) small molecule agonists, cell-based qHTS assay (AID 1963589); details: CHRM1-CHO cells, agonist mode, calcium flux fluorescence; series mostly up to 76.8 µM; activation: at the top concentration; note: nearly all actives have a fitted effect of over 35% in size
Sequence (P11229 whole entry, looked up): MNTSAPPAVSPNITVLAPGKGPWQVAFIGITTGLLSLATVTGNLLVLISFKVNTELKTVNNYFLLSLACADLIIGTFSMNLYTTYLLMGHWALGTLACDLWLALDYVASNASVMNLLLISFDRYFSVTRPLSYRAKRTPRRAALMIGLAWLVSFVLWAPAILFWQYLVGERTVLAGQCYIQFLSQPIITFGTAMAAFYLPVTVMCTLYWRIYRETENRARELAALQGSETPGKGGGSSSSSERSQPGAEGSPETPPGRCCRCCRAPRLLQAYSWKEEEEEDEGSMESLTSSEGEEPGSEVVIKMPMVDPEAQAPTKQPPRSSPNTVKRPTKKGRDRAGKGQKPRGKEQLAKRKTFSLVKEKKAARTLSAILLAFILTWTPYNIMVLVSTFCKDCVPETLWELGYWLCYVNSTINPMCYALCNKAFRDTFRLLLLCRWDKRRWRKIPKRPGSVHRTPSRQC
Source text: National Center for Advancing Translational Sciences [NCATS]
Division of Preclinical Innovation [DPI]
U.S. Environmental Protection Agency [EPA]
National Institutes of Environmental Health Sciences [NIEHS]
National Toxicology Program [NTP]
U.S. Food and Drug Administration [FDA]
The CHRM1 is a muscarinic receptor. This receptor plays a crucial role in learning and memory processes and has long been identified as a promising therapeutic target for the improvement of cognitive decline in Alzheimer's disease (AD). The CHRM1-CHO cell line stably expressing human muscarinic acetylcholine receptor M1 (CHRM1) can be used for screening agonists and antagonists of interactions between CHRM1 and its ligands. The CHRM1-CHO Calcium Flux Assay is a homogeneous fluorescence-based assay for detecting the intracellular calcium level using FDSS kinetic plate reader system.
CHRM1-CHO cells were dispensed at 1000 cells/3uL/well in 1536-well black-clear bottom plates using a Multidrop Dispenser. After the assay plates were incubated at a 37 C/5% CO2 incubator for 18 h, 3 uL of Dye Loading Buffer was transferred to the assay plate by a Flying Reagent Dispenser. The assay plates were incubated at 37 C for 1h. For agonist mode, 23 nL of compounds dissolved in DMSO, positive controls or DMSO only was transferred to the assay plate by a pin tool. […] Each test compound was measured at 15 concentrations in three independent runs.
% is set by controls: 0 for no effect and ±100 for the full control effect.

Row | SMILES | activation | Potency
1 | O=C(O)[C@H](O)[C@@H](O)[C@H](O[C@@H]1O[C@H](CO)[C@H](O)[C@H](O)[C@H]1O)[C@H](O)CO | 0.31% [at 35.3 µM] | 
2 | CCCCCCOCCOCCO |  | inactive
3 | COc1cccc(OC)c1C(=O)N[C@@H]1C(=O)N2[C@@H]1SC(C)(C)[C@@H]2C(=O)O | -0.104% [at 35.3 µM] | 
4 | O=C(O)c1cccc(C(F)(F)F)c1 | 0.431% | 
5 | Nc1nccs1 | -0.774% | 
6 | O=C(Nc1ccc([N+](=O)[O-])cc1Cl)c1cc(Cl)ccc1O |  | inactive
7 | CC(C)C(=O)Nc1cccc(C2CN3CCSC3=N2)c1 (stereo not given) | -0.0741% [at 35.3 µM] | 
8 | c1ccsc1 | 0.936% | 
9 | CC(O)CCCCn1c(=O)c2c(ncn2C)n(C)c1=O (stereo not given) | -0.0383% [at 35.3 µM] | 
10 | O=S(=O)(O)c1cccc2c(S(=O)(=O)O)cccc12 | -0.179% | 
11 | OCC(CO)(CBr)CBr |  | inactive
12 | CCN(CC)C(=O)C1CN2CCc3cc(OC)c(OC)cc3C2CC1OC(C)=O (stereo not given) | -0.493% [at 35.3 µM] | 
13 | CCC(C(=O)NC(N)=O)c1ccccc1 (stereo not given) | -0.273% | 
14 | COc1ccc2c(c1)CCCC2=O | 0.0151% [at 35.3 µM] | 
15 | CC1(C)O[C@H]2CC(=O)OC[C@]23[C@H]2CC[C@@]4(C)[C@H](c5ccoc5)OC(=O)[C@H]5O[C@]54[C@]2(C)C(=O)C[C@@H]13 | -0.114% [at 35.3 µM] | 
16 | C=CC(=O)CC | -0.532% | 
17 | OCC1(CO)COCOC1 | 0.148% | 
18 | CO/N=C(/C(=O)N[C@@H]1C(=O)N2C(C(=O)O)=C(COC(N)=O)CS[C@H]12)c1ccco1 | -0.47% | 
19 | CCCC[O][Al]([O]CCCC)[O]CCCC | 0.114% | 
20 | Nc1cccc(N)n1 |  | inactive

Row | SMILES | activation | Potency
21 | CC(=O)OCC1=C(C(=O)O)N2C(=O)[C@@H](NC(=O)Cc3cccs3)[C@H]2SC1 | -0.298% [at 35.3 µM] | 
22 | CC(C=O)c1ccccc1 (stereo not given) | 0.047% | 
23 | O=C(Nc1ccc(Cl)cc1)Nc1ccc(Cl)c(Cl)c1 |  | inactive
24 | CCCCCCCC/C=C\CCCCCCCC(=O)OCCCC | -0.0084% [at 15.8 µM] | 
25 | O=[N+]([O-])c1ccc(F)cc1F | 0.0771% | 
26 | Cc1onc(-c2ccccc2)c1C(=O)Cl | -0.073% [at 35.3 µM] | 
27 | CCCCc1ccc2cccc(S(=O)(=O)O)c2c1 | -0.0403% | 
28 | O=C1OC(=O)c2ccccc21 | 0.93% | 
29 | CN1CCCC1=O |  | inactive
30 | CCC(C)C1N=C(C)C(C)S1 (stereo not given) | -0.754% | 
31 | C=CC(O)CCCCC (stereo not given) | -0.0358% | 
32 | CCC(C)(Oc1ccc(C2(c3ccc(OC(C)(CC)C(=O)O)cc3)CCCCC2)cc1)C(=O)O (stereo not given) | 2.67% [at 35.3 µM] | 
33 | CCC(=O)c1ccc(O)cc1 | 0.097% [at 35.3 µM] | 
34 | Cc1occc1SSc1ccoc1C | 0.624% | 
35 | Cc1ccc(C(C)NC(=O)[C@@H](NC(=O)OC(C)C)C(C)C)cc1 (stereo not given in full) | -1.16% | 
36 | CO[Si](CCCOCC1CO1)(OC)OC (stereo not given) |  | inactive
37 | c1ccc(SCCSc2ccccc2)cc1 | 1.18% | 
38 | NC(=S)N/N=C/c1cccnc1 | 0.369% [at 35.3 µM] | 
39 | CC(=O)c1ccccc1N | -0.0691% | 
40 | c1ccc(Nc2cccc3ccccc23)cc1 |  | inactive
